From PubChem BioAssay
The list is not random: actives were taken first. Their share in the collection is about 2.2%.
GalR3 antag – antagonists of human GalR3; O60755; HEK293 GalR3-CNG cAMP membrane potential fluorescence; galR3 body fused to GalR1 C-terminus; inhibition, % at 3 µM; 0.44% of 360,000 active; AID 651719;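 active = inhibition above the screen-wide average plus 3 SD, cut at about 13% in these data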;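 also: forskolin and galanin both at EC90 stimulate the cells; cAMP rise reported by CNG channel membrane potential dye signal; 0% = forskolin plus galanin with DMSO and 100% = forskolin alone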
Target sequence (O60755 1-299 limits assumed): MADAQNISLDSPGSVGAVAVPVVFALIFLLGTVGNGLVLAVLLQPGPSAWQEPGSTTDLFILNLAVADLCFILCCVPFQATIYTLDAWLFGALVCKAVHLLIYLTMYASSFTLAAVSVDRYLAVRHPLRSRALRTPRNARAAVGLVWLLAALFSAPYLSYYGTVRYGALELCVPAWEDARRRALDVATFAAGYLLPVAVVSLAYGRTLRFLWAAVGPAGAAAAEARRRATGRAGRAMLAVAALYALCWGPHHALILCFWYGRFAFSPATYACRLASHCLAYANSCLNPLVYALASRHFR
SMARCA2 activ – increases SMARCA2 function in MMTV reporter cells | MG213 cells, MMTV-luciferase reporter, dexamethasone, overnight | activation, % at 9.1 µM | 1% of 370,000 active | AID 652017; in the data active = activation above about 7.8%;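 also: 0% = vehicle wells and 100% = reference activator wells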
HIF activator – HIF pathway transcriptional activation; U2OS HRE-luciferase reporter, luminescence; normalized: DMSO 0%, desferrioxamine 100%; activation, % at 7.5 µM (by protocol); 0.32% of 300,000 active;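 active = mean activation of at least 10% of the iron chelator positive control signal, with at least half of replicates also reaching 10%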
GAA850 FXN act – activators of GAA850 frataxin (FXN) promoter | activation, % at 6 µM | HEK293 lucGAA850 FXN promoter luciferase reporter, 24 h; percent of 10 µM SAHA response | 0.56% of 360,000 active | AID 540364;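 active = activation above the average of all compounds screened plus 3 SD, cutoff fixed separately per campaign, cut at about 7.5% in these data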;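 also: 0% = DMSO wells and 100% = 10 µM SAHA wells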
Hsp70 act – Hsp70 transcriptional activation, primary screen; 0.04% of 200,000 active; HeLa Hsp70 promoter luciferase reporter, luminescence; scaled: vehicle 0, proteasome-inhibitor control 100%; activation, % at 10 µM; AID 1203;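 active = activation above the mean across all tested compounds plus 3 SD, cutoff set per campaign, cut at about 5.5% in these data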;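 also: 100% = MG132 at 30 µM as the positive control and 0% = DMSO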
GalR3 antag conf – GalR3 (human) antagonism, confirmation | inhibition, % at 3 µM | 59% of 1,600 active | HEK293 GalR3 CNG cAMP biosensor, membrane potential fluorescence; galR3 fused to GalR1 carboxy tail; challenged with forskolin and galanin at EC90 | shares compounds with GalR3 antag;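 active = inhibition above the primary screen's cutoff, the mean inhibition of all screened compounds plus 3 SD, cut at about 13% in these data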;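 also: 0% = forskolin plus galanin and 100% = forskolin alone with DMSO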
HEK-CNG parental – parental cell agonism counter-screen for GalR3 antagonists; shares compounds with GalR3 antag; HEK293-CNG parental cells, cAMP membrane potential fluorescence; normalised: DMSO wells 0%, forskolin wells 100%; activation, % at 3 µM; 10% of 1,600 active; AID 652268; in the data active = activation above about 1.3%
An asterisk follows results filed as active; . = no result given.

SMILES	GalR3 antag	SMARCA2 activ	HIF activator	GAA850 FXN act	Hsp70 act	GalR3 antag conf	HEK-CNG parental
Cc1noc(C)c1COC(=O)c1cccc(S(=O)(=O)N2CCCCCC2)c1	80*	-4	.	2	0	84*	0
Cc1ccc(S(=O)(=O)N2CCCC2C(=O)N2CCc3ccccc3C2)cc1 (stereo not given)	.	6	.	.	.	.	.
COc1ccccc1-[n+]1c(C)cc(/C=C2\Sc3ccccc3N2C)cc1C	44*	-12	.	-15	.	107*	0
COC[C@@H](O)[C@H]1OCc2cccc(OC)c2[C@@H]1/C=C/c1ccccc1	.	-3	.	.	.	.	.
COc1ccc(C(=S)N2CCCCCC2)cc1	13*	-7	-1	-1	0	0	0
Cc1ccc(O)c(N=Cc2cc(Cc3ccccc3)cc([N+](=O)[O-])c2O)c1	13*	2	0	4	0	10	0
COC(=O)C1=C(C)NC2=C(C(=O)c3ccccc32)C1c1cccc(OC)c1 (stereo not given)	1	-5	0	-1	.	.	.
CCCN(CC1CC1)C(=O)CN1C(=O)C2CCCCN2C(=O)c2ccccc21 (stereo not given)	.	3	.	.	.	.	.
CCSc1nnc(Cn2c(=O)sc3ccccc32)n1C	.	-1	0	-1	0	2	0
COc1ccc(-c2ccccc2C2Cc3nnccc3CN2)cc1 (stereo not given)	-4	3	.	.	.	.	.
CCN1/C(=C/c2ccc3cc(C)ccc3[n+]2CC)Sc2ccccc21	38*	-7	26*	-9	1	45*	12*
COc1ccc(S(=O)(=O)N2CCOCC2)cc1NC(=O)CCNC(=O)c1ccc(Br)cc1	-5	-1	1	0	.	.	.
COc1ccc(-c2nc(C#N)c(NCc3ccc(C)cc3)o2)cc1OC	23*	1	0	7	0	20*	0
CCCC(=O)OCCNc1cc(Sc2nccn2C)c2nonc2c1[N+](=O)[O-]	40*	-11	0	4	0	24*	0
CC(C)CCOc1ccc(C2=NNC(=O)CC2)cc1	26*	3	1	5	0	15*	1
CC(C)OCCCNC(=O)C1CCC(CNS(=O)(=O)c2ccccc2)CC1 (stereo not given)	26*	-1	-1	-2	0	4	0
Cc1nc(SCc2nc3ccc(C(=O)c4ccccc4)cc3[nH]2)c2oc3ccccc3c2n1	14*	2	.	1	.	22*	0
COCOc1cc(O)c(C(=O)/C=C/c2ccccc2)c(OCOC)c1	22*	1	1	2	.	20*	0
COC(=O)[C@]12C[C@H](CC(=O)NCc3ccc(OC)c(OC)c3)C(=O)N(Cc3cccc4ccccc34)C1=C[C@H](COCc1ccccc1)O[C@@H]2C	.	-5	.	.	.	.	.
COc1ccccc1-c1cc(C(F)(F)F)nc(S(=O)(=O)CCCC(=O)Nc2cccnc2Cl)n1	22*	2	.	3	0	22*	0
Cc1cccc([C@@H]2[C@@H]3C(=O)N(Cc4ccccc4)C(=O)[C@@H]3[C@]3(C)C(=O)N(c4cccc(F)c4)C(=O)N23)c1	-6	2	0	-1	.	.	.
CCN(CC)c1ccc(NC(=O)CSc2nnc(SCc3ccc(Cl)cc3)s2)cc1	.	-5	.	.	.	.	.
COc1ccc(CC(=O)OCc2cc3ccccc3[nH]c2=O)cc1	.	-3	0	0	0	2	0
COc1cccc(NC(=O)NC2CCCCN(Cc3ccccc3C)C2=O)c1 (stereo not given)	.	-3	.	.	.	.	.
COc1ccc(-[n+]2c(C)cc(/C=C3\Sc4ccccc4N3C)cc2C)cc1	82*	-7	0	-11	1	103*	-1
SMILES	GalR3 antag	SMARCA2 activ	HIF activator	GAA850 FXN act	Hsp70 act	GalR3 antag conf	HEK-CNG parental
O=C(Nc1ccc(S(=O)(=O)Nc2ccc(F)cc2)cc1)c1ccc(CN2CCOCC2)cc1	67*	-4	-1	-3	0	109*	-1
Cc1ccsc1S(=O)(=O)n1c(CN2CCOCC2)nc2ccccc21	.	3	.	.	.	.	.
Cc1ccc(NCc2nc3ccccc3n2C)cc1	3	4	3	6	0	.	.
Cc1cc(C(C)C)n2c(nc3ccccc32)c1C#N	.	.	0	.	0	.	.
COc1ccc(C(=O)NC2CCCc3c2cnn3-c2ccccc2F)cc1OC (stereo not given)	68*	-3	0	-3	.	42*	0
Cc1nn(-c2ccc(NC(=O)c3ccncc3)cc2)c(C)c1Cl	75*	-4	0	-3	.	109*	0
CCN1C(=O)/C(=C\N(C)C)NC1=S	0	-2	0	3	0	.	.
COc1ccc(-c2nnn(CC(=O)N(CC(=O)NC3CCCC3)Cc3ccco3)n2)cc1OC	21*	-3	-1	1	0	14*	0
Nc1nc(-c2ccccn2)nc(N)c1Cc1ccccc1F	1	2	4	4	0	.	.
CCc1nc(C)cn1S(=O)(=O)c1cc(C)c(OC)c(C)c1C	26*	-4	0	-1	0	82*	1
CC(C)CNc1cccc2c1S(=O)(=O)N(Cc1cn(Cc3cccc(F)c3)nn1)Cc1ccccc1O2	.	1	.	.	.	.	.
O=C(NC(=S)Nc1nc2ccccc2s1)c1cccs1	-2	7	2	5	0	.	.
Cc1csc2ncnc(NCCc3ccccn3)c12	97*	-8	1	0	-1	84*	0
CNc1ccc(C=C2C=Cc3ccccc32)cc1	-2	1	.	2	.	.	.
COCCNC(=O)C/C(C)=N/NC(=O)C(=O)NC1CCCCC1	13*	2	0	0	0	2	0
COc1ccccc1Cc1c(-c2ccco2)nc2ccc(Cl)cn12	28*	-1	.	.	.	18*	0
O=C(NC1CCCc2c1cnn2-c1ccccc1F)c1ccncc1 (stereo not given)	32*	-3	.	-1	.	75*	0
C#CCN1CC(N(C)CCOC(=O)c2occ3ccccc23)CS1(=O)=O (stereo not given)	.	4	.	.	.	.	.
Cc1ccc(NC(=O)OCc2ccccc2S(C)=O)cc1 (stereo not given)	15*	-1	1	3	0	29*	0
